This is an account of results in publication PMC8384837, “Expanding the binding specificity for RNA recognition by a PUF domain”.

Common to all, as to assay: yeast three-hybrid, YBZ-1, SC-Leu-His + 0.5 mM 3-AT, 4 days
What all share (details): tags: N-Gal4 AD-HA kept; label: inside an RPR1-promoter hybrid RNA with tandem MS2 sites; ssRNA

One experiment deals with PUM1 PUF domain R8-HWK (Homo sapiens, UniProt Q14671 828-1176, N1122H;Y1123W;Q1126K). Put shortly:
(§1)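 Repeat regions from input (SC-Leu) and selection (SC-Leu-His + 0.5 mM 3-AT) plates were PCR-amplified and Illumina-sequenced after four days of growth. The cells were strain YBZ-1 with a LexA–MS2 coat fusion and a HIS3 reporter, co-expressing Pumilio-1 PUF domain libraries and matching RNA elements from a centromeric plasmid. The interaction score is the log change in variant frequency from input to selection, taken in log2 with a pseudocount of 1 for absent variants.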

In a further experiment the target is PUM1 PUF domain R8-KRW (Homo sapiens, UniProt Q14671 828-1176, N1122K;Y1123R;Q1126W). Put shortly:
as §1

The target in another experiment is PUM1 PUF domain R8-PFV (Homo sapiens, UniProt Q14671 828-1176, N1122P;Y1123F;Q1126V). In a few lines: as §1
Another experiment has as its target PUM1 PUF domain R1-TFR (Homo sapiens, UniProt Q14671 828-1176, S863T;R864F;Q867R). Put shortly: as §1
The target of another experiment is PUM1 PUF domain R1-CIR (Homo sapiens, UniProt Q14671 828-1176, S863C;R864I;Q867R). Put shortly:
as §1

The next experiment concerns the target PUM1 PUF domain R1-KRQ (Homo sapiens, UniProt Q14671 828-1176, S863K). In a few lines:
as §1

Another experiment has as its target PUM1 PUF domain R7-RVC (Homo sapiens, UniProt Q14671 828-1176, S1079R;N1080V;E1083C). Put shortly:
as §1

For a further experiment, the target named is PUM1 PUF domain R7-GRL (Homo sapiens, UniProt Q14671 828-1176, S1079G;N1080R;E1083L). In a few lines:
as §1

Another experiment deals with PUM1 PUF domain R7-GRV (Homo sapiens, UniProt Q14671 828-1176, S1079G;N1080R;E1083V). In a few lines: as §1
For another experiment, the target named is PUM1 PUF domain R4-CNS (Homo sapiens, UniProt Q14671 828-1176, N971C;H972N;Q975S). Put shortly: as §1
A further experiment addresses PUM1 PUF domain R4-RMA (Homo sapiens, UniProt Q14671 828-1176, N971R;H972M;Q975A). Put shortly:
as §1

For the next experiment, the target named is PUM1 PUF domain R5-RRW (Homo sapiens, UniProt Q14671 828-1176, C1007R;Q1011W). Put shortly: as §1
A further experiment concerns the target PUM1 PUF domain R7-QND (Homo sapiens, UniProt Q14671 828-1176, S1079Q;E1083D). Put shortly: as §1
Another experiment has as its target PUM1 PUF domain R5-KNA (Homo sapiens, UniProt Q14671 828-1176, C1007K;R1008N;Q1011A). Put shortly: as §1
In another experiment the target is PUM1 PUF domain R5-QIR (Homo sapiens, UniProt Q14671 828-1176, C1007Q;R1008I;Q1011R). In a few lines: as §1
For the next experiment, the target named is PUM1 PUF domain R5-RTL (Homo sapiens, UniProt Q14671 828-1176, C1007R;R1008T;Q1011L). In a few lines: as §1
The target in another experiment is PUM1 PUF domain R3-RPH (Homo sapiens, UniProt Q14671 828-1176, C935R;R936P;Q939H). In a few lines: as §1
In another experiment the target is PUM1 PUF domain R3-RVT (Homo sapiens, UniProt Q14671 828-1176, C935R;R936V;Q939T). Put shortly: as §1
Another experiment addresses PUM1 PUF domain R3-RIR (Homo sapiens, UniProt Q14671 828-1176, C935R;R936I;Q939R). Put shortly: as §1
The next experiment concerns the target PUM1 PUF domain R2-LYL (Homo sapiens, UniProt Q14671 828-1176, N899L;Q903L). In a few lines:
as §1

PUM1 PUF domain R5-RRW, sequence (Q14671 828-1176 C1007R/Q1011W): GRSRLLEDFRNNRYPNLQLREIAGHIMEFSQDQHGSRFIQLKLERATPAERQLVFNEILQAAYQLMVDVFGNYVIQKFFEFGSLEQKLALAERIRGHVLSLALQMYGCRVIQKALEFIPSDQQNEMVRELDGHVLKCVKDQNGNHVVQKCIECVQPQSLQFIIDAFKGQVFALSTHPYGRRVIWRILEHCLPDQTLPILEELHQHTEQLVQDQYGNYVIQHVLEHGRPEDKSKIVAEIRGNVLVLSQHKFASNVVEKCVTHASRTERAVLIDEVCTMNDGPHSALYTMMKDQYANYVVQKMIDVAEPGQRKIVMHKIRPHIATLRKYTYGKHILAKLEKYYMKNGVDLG
PUM1 PUF domain R8-HWK, sequence (Q14671 828-1176 N1122H/Y1123W/Q1126K): as the sequence (Q14671 828-1176 C1007R/Q1011W) above, with R180C, W184Q, N295H, Y296W, Q299K counted along it
PUM1 PUF domain R4-CNS, sequence (Q14671 828-1176 N971C/H972N/Q975S): as the sequence (Q14671 828-1176 C1007R/Q1011W) above, with N144C, H145N, Q148S, R180C, W184Q counted along it
PUM1 PUF domain R8-KRW, sequence (Q14671 828-1176 N1122K/Y1123R/Q1126W): as the sequence (Q14671 828-1176 C1007R/Q1011W) above, with R180C, W184Q, N295K, Y296R, Q299W counted along it
PUM1 PUF domain R8-PFV, sequence (Q14671 828-1176 N1122P/Y1123F/Q1126V): as the sequence (Q14671 828-1176 C1007R/Q1011W) above, with R180C, W184Q, N295P, Y296F, Q299V counted along it
PUM1 PUF domain R3-RIR, sequence (Q14671 828-1176 C935R/R936I/Q939R): as the sequence (Q14671 828-1176 C1007R/Q1011W) above, with C108R, R109I, Q112R, R180C, W184Q counted along it
PUM1 PUF domain R1-CIR, sequence (Q14671 828-1176 S863C/R864I/Q867R): as the sequence (Q14671 828-1176 C1007R/Q1011W) above, with S36C, R37I, Q40R, R180C, W184Q counted along it
PUM1 PUF domain R5-QIR, sequence (Q14671 828-1176 C1007Q/R1008I/Q1011R): as the sequence (Q14671 828-1176 C1007R/Q1011W) above, with R180Q, R181I, W184R counted along it
PUM1 PUF domain R1-KRQ, sequence (Q14671 828-1176 S863K): as the sequence (Q14671 828-1176 C1007R/Q1011W) above, with S36K, R180C, W184Q counted along it
PUM1 PUF domain R7-QND, sequence (Q14671 828-1176 S1079Q/E1083D): as the sequence (Q14671 828-1176 C1007R/Q1011W) above, with R180C, W184Q, S252Q, E256D counted along it
PUM1 PUF domain R3-RVT, sequence (Q14671 828-1176 C935R/R936V/Q939T): as the sequence (Q14671 828-1176 C1007R/Q1011W) above, with C108R, R109V, Q112T, R180C, W184Q counted along it
PUM1 PUF domain R7-GRV, sequence (Q14671 828-1176 S1079G/N1080R/E1083V): as the sequence (Q14671 828-1176 C1007R/Q1011W) above, with R180C, W184Q, S252G, N253R, E256V counted along it
PUM1 PUF domain R5-RTL, sequence (Q14671 828-1176 C1007R/R1008T/Q1011L): as the sequence (Q14671 828-1176 C1007R/Q1011W) above, with R181T, W184L counted along it
PUM1 PUF domain R3-RPH, sequence (Q14671 828-1176 C935R/R936P/Q939H): as the sequence (Q14671 828-1176 C1007R/Q1011W) above, with C108R, R109P, Q112H, R180C, W184Q counted along it
PUM1 PUF domain R5-KNA, sequence (Q14671 828-1176 C1007K/R1008N/Q1011A): as the sequence (Q14671 828-1176 C1007R/Q1011W) above, with R180K, R181N, W184A counted along it
PUM1 PUF domain R7-GRL, sequence (Q14671 828-1176 S1079G/N1080R/E1083L): as the sequence (Q14671 828-1176 C1007R/Q1011W) above, with R180C, W184Q, S252G, N253R, E256L counted along it
PUM1 PUF domain R1-TFR, sequence (Q14671 828-1176 S863T/R864F/Q867R): as the sequence (Q14671 828-1176 C1007R/Q1011W) above, with S36T, R37F, Q40R, R180C, W184Q counted along it
PUM1 PUF domain R4-RMA, sequence (Q14671 828-1176 N971R/H972M/Q975A): as the sequence (Q14671 828-1176 C1007R/Q1011W) above, with N144R, H145M, Q148A, R180C, W184Q counted along it
PUM1 PUF domain R7-RVC, sequence (Q14671 828-1176 S1079R/N1080V/E1083C): as the sequence (Q14671 828-1176 C1007R/Q1011W) above, with R180C, W184Q, S252R, N253V, E256C counted along it
PUM1 PUF domain R2-LYL, sequence (Q14671 828-1176 N899L/Q903L): as the sequence (Q14671 828-1176 C1007R/Q1011W) above, with N72L, Q76L, R180C, W184Q counted along it

Take “GGCUAGAACUAGUGGAUCCCCCGGCGCCCGGCGGCUCGAGCCCGGGUAAGGGUAAAUAGUCUGCAUGCCGCCGGGCGCCAUGCCUGCAGGUCGACUCUAGAAAACAUG”: the binding signal with PUM1 PUF domain R8-HWK was 2.46 log2 enrichment (interaction score).

Turning to “GGCUAGAACUAGUGGAUCCCCCGGCGCCCGGCGGCUCGAGCCCGGGUAAGCGUAAAUAGUCUGCAUGCCGCCGGGCGCCAUGCCUGCAGGUCGACUCUAGAAAACAUG”, the binding signal with PUM1 PUF domain R8-KRW is 3.21 log2 enrichment (interaction score); with PUM1 PUF domain R8-PFV, 2.24 log2 enrichment (interaction score); in the experiment with PUM1 PUF domain R8-HWK it was 2.42 log2 enrichment (interaction score).

Consider “GGCUAGAACUAGUGGAUCCCCCGGCGCCCGGCGGCUCGAGCCCGGGUAAGUGUAAAUCGUCUGCAUGCCGCCGGGCGCCAUGCCUGCAGGUCGACUCUAGAAAACAUG”, for which the binding signal with PUM1 PUF domain R1-TFR was 6.07 log2 enrichment (interaction score); with PUM1 PUF domain R1-CIR, 4.43 log2 enrichment (interaction score); in the experiment with PUM1 PUF domain R1-KRQ it was 5.97 log2 enrichment (interaction score).

In the case of “GGCUAGAACUAGUGGAUCCCCCGGCGCCCGGCGGCUCGAGCCCGGGUAAGUUUAAAUAGUCUGCAUGCCGCCGGGCGCCAUGCCUGCAGGUCGACUCUAGAAAACAUG”, the results for the binding signal with PUM1 PUF domain R7-RVC, in the experiment with PUM1 PUF domain R7-GRL and in the experiment with PUM1 PUF domain R7-GRV were 2.88 log2 enrichment (interaction score), 2.75 log2 enrichment (interaction score) and 2.62 log2 enrichment (interaction score), respectively.

As to “GGCUAGAACUAGUGGAUCCCCCGGCGCCCGGCGGCUCGAGCCCGGGUAAGUGUAUAUAGUCUGCAUGCCGCCGGGCGCCAUGCCUGCAGGUCGACUCUAGAAAACAUG”, the binding signal with PUM1 PUF domain R4-CNS is 3.64 log2 enrichment (interaction score).

Consider “GGCUAGAACUAGUGGAUCCCCCGGCGCCCGGCGGCUCGAGCCCGGGUAAGUGUAAAUAGUCUGCAUGCCGCCGGGCGCCAUGCCUGCAGGUCGACUCUAGAAAACAUG”, for which the binding signal was 4.05 log2 enrichment (interaction score) with PUM1 PUF domain R4-RMA; 0.73 log2 enrichment (interaction score) in the experiment with PUM1 PUF domain R4-CNS; 1.73 log2 enrichment (interaction score) in the experiment with PUM1 PUF domain R8-KRW; 0.79 log2 enrichment (interaction score) with PUM1 PUF domain R5-RRW; 3.96 log2 enrichment (interaction score) in the experiment with PUM1 PUF domain R7-QND; 1.89 log2 enrichment (interaction score) with PUM1 PUF domain R8-PFV. Also, in the experiment with PUM1 PUF domain R8-HWK, the binding signal is 2.36 log2 enrichment (interaction score).

For “GGCUAGAACUAGUGGAUCCCCCGGCGCCCGGCGGCUCGAGCCCGGGUAAGUGUCAAUAGUCUGCAUGCCGCCGGGCGCCAUGCCUGCAGGUCGACUCUAGAAAACAUG”, the binding signal is 2.79 log2 enrichment (interaction score) in the experiment with PUM1 PUF domain R5-KNA, 3.43 log2 enrichment (interaction score) with PUM1 PUF domain R5-RRW, 3.55 log2 enrichment (interaction score) with PUM1 PUF domain R5-QIR and 2.38 log2 enrichment (interaction score) with PUM1 PUF domain R5-RTL.

With “GGCUAGAACUAGUGGAUCCCCCGGCGCCCGGCGGCUCGAGCCCGGGUAAGUGUAAUUAGUCUGCAUGCCGCCGGGCGCCAUGCCUGCAGGUCGACUCUAGAAAACAUG”, the values for the binding signal with PUM1 PUF domain R3-RPH, with PUM1 PUF domain R3-RVT and with PUM1 PUF domain R3-RIR were 3.26 log2 enrichment (interaction score), 2.47 log2 enrichment (interaction score) and 4.33 log2 enrichment (interaction score), respectively.

“GGCUAGAACUAGUGGAUCCCCCGGCGCCCGGCGGCUCGAGCCCGGGUAAGUGUAAAUUGUCUGCAUGCCGCCGGGCGCCAUGCCUGCAGGUCGACUCUAGAAAACAUG”: the binding signal in the experiment with PUM1 PUF domain R1-CIR is 0.87 log2 enrichment (interaction score).

Consider “GGCUAGAACUAGUGGAUCCCCCGGCGCCCGGCGGCUCGAGCCCGGGUAAGUGUAAGUAGUCUGCAUGCCGCCGGGCGCCAUGCCUGCAGGUCGACUCUAGAAAACAUG”, for which the binding signal in the experiment with PUM1 PUF domain R3-RIR was 5.02 log2 enrichment (interaction score).

“GGCUAGAACUAGUGGAUCCCCCGGCGCCCGGCGGCUCGAGCCCGGGUAAGUGUGAAUAGUCUGCAUGCCGCCGGGCGCCAUGCCUGCAGGUCGACUCUAGAAAACAUG”: the binding signal with PUM1 PUF domain R5-RRW was 0.3 log2 enrichment (interaction score).

Regarding “GGCUAGAACUAGUGGAUCCCCCGGCGCCCGGCGGCUCGAGCCCGGGUAAGUGUUAAUAGUCUGCAUGCCGCCGGGCGCCAUGCCUGCAGGUCGACUCUAGAAAACAUG”, the binding signal with PUM1 PUF domain R5-RRW is 3.67 log2 enrichment (interaction score); with PUM1 PUF domain R5-QIR, 1.95 log2 enrichment (interaction score).

For the sequence “GGCUAGAACUAGUGGAUCCCCCGGCGCCCGGCGGCUCGAGCCCGGGUAAGUGUACAUAGUCUGCAUGCCGCCGGGCGCCAUGCCUGCAGGUCGACUCUAGAAAACAUG”, the binding signal with PUM1 PUF domain R4-CNS is 2.9 log2 enrichment (interaction score).

For the sequence “GGCUAGAACUAGUGGAUCCCCCGGCGCCCGGCGGCUCGAGCCCGGGUAAGUGUAAAAAGUCUGCAUGCCGCCGGGCGCCAUGCCUGCAGGUCGACUCUAGAAAACAUG”, the binding signal with PUM1 PUF domain R2-LYL is 3.33 log2 enrichment (interaction score).
